High-throughput results: PubChem, National Center for Advancing Translational Sciences (NCATS)
A selection: hits, their analogues and other compounds. The true share with any hit is near 3.7%.
RGS4 inhibitor: human RGS4 inhibition. P49798. Transcreener GDP fluorescence polarization, RGS4-accelerated GTP hydrolysis. Potency, µM (top dose mostly 114 µM), without a hit: at the highest dose activity change, negative = inhibition, most hits filed as inhibitors. actives 0.039% (n = 390,000). AID 504845; note: potency is the fitted concentration of half-maximal effect; % is set by controls: 0 for no effect and ±100 for the full control effect; nearly all actives have a fitted effect of over 75% in size
Target sequence (P49798 whole entry, looked up): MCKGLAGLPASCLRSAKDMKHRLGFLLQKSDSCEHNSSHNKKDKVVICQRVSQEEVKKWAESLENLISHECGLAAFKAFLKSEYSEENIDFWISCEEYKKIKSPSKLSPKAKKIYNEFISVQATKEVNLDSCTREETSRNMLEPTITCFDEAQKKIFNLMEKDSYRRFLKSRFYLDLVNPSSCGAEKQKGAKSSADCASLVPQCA
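MLSMR compounds (23 nl, pin-transferred) preincubated 10 min at room temperature with a 500nM (2x) first reagent, then RGS4 at 900nM (2x) plus Transcreener GDP mix added; fluorescence polarization (620/688 nm) read before and after 90 min at 30 °C.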
DRD3 antagonist: antagonists of human D3 dopamine receptor | actives 2.5% (n = 360,000) | D3R cells, DiscoveRx beta-arrestin luminescence, antagonist mode; stronger effect = lower value | max response, negative = inhibition, %; in the data active = max response below about -50%; inconclusive = no clear call, values can overlap the other calls; note: % is set by controls: 0 for no effect and ±100 for the full control effect
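Cells plated overnight at 1500 cells/well, then exposed to library compounds with dopamine controls for 90 minutes at 37 degrees C. DiscoveRx reagent added for 30–60 minutes at room temperature; luminescence read, quantitative HTS format.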
D3 ag: agonists of human D3 dopamine receptor; D3R DiscoveRx beta-arrestin cells, luminescence, 90 min; max activation, %; actives 0.58% (n = 410,000); in the data active = max activation above about 30%; note: 0% is about no effect
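Agonist-mode cell screen: cells plated at 1500/well and incubated overnight at 37 °C, then exposed to library compounds for 90 min at 37 °C. Detection reagent was added for 30–60 min at room temperature, and luminescence was read.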
PTHR1 ag: agonists of human PTHR1 parathyroid hormone receptor; Q03431; HEK293 GP2 PTHR1 cells, GloSensor cAMP luminescence, 1 h; Potency, µM (titrated, usually from 115 µM), without a hit: at the highest dose activation, hits mostly activators; actives 0.075% (n = 410,000); AID 743266; note: potency is the fitted concentration of half-maximal effect; nearly all actives have a fitted effect of over 55% in size
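HEK-293-derived GP2 cells expressing PTHR1 and a GloSensor cAMP reporter, 3,000/well, plated overnight, given luciferin plus IBMX (each 0.5 mM as added) for 1 h at 37 °C, then compound for 1 h at 37 °C. Luminescence was read after 15 min at room temperature.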
BRCA1 expr act: BRCA1 expression activation; MCF7-BRCA1-FFLuc reporter, luminescence, 48 h; response scale: scaled: vehicle 0%, 10 µM genistein 100%; Potency, µM (top dose mostly 46.1 µM), for inactives: at the highest dose activation, usual class: activators; actives 1.1% (n = 380,000); AID 624202; note: potency is the fitted concentration of half-maximal effect; nearly all actives have a fitted effect of over 80% in size
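48 h compound treatment of MCF7-BRCA1-FFLuc cells (phenol-red free MEM, 37 °C), then 15 min with luciferase substrate and luminescence imaging.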
B2AR arrestin: beta2AR (human) beta-arrestin recruitment activity; Potency, µM (titrated, usually from 46.1 µM), without a hit: at the highest dose activation, most hits filed as activators; beta-arrestin recruitment to beta2AR, cell-based reporter; P07550; actives 0.02% (n = 330,000); AID 492947;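 note: potency is the fitted concentration of half-maximal effect; 0% = DMSO controls and full agonism = EC100 isoproterenol or metaproterenol; nearly all actives have a fitted effect of over 65% in size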
Target sequence (P07550 whole entry, looked up): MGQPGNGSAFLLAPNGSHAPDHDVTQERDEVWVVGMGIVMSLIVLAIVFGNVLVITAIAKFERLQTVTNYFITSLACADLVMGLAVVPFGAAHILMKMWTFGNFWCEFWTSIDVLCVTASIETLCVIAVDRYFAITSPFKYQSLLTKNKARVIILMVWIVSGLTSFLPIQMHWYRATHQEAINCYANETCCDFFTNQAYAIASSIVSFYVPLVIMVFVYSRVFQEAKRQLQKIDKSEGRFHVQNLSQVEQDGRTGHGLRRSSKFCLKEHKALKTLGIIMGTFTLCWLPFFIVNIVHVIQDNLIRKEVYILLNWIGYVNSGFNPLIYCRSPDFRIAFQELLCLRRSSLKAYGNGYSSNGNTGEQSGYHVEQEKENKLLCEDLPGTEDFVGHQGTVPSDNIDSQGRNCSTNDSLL
Starred values were filed as active, the others as inactive; i = inactive; ? = inconclusive; / = no result shown; ! = not confirmed by another sample; [ ] = remark or other dose. Unless noted, calls come from the whole dose curve; as a rule, active = well fitted curve in the direction sought with a large enough effect; inconclusive = small, poorly fitted or top-dose-only effect, or another doubt; inactive = no such curve, though single readings can be large; an effect the other way counts as inactive or inconclusive.

SMILES	RGS4 inhibitor	DRD3 antagonist	D3 ag	PTHR1 ag	BRCA1 expr act	B2AR arrestin
COc1cccc(C(=O)Nc2ccccc2-c2nnc(-c3cc(OC)ccc3Br)o2)c1	-10%	/	-6	-21%	12%	/
O=C1Nc2c(Cl)cccc2C1=O	/	?	-10	-8%	-11%	/
O=C(NCCN1C(=O)S/C(=C\c2ccc(Cl)c(Cl)c2)C1=O)c1cnccn1	-23%	1	3	i	-17%	0%
CCOC(=O)c1sc(=S)[nH]c1C	-46%	-52*	2	i	4%	/
Cc1cc(=O)[nH]c(SCC(=O)Nc2nc(-c3ccccc3)c(-c3ccccc3)o2)n1	10%	-4	-8	i	-21%	-5%
CN(C)CC#CCCCCCCC#CCN(C)C	/	/	/	/	/	0%
CC(C)C[C@H]1CNC(=S)N1CC1CCN(CCCC2CCCC2)CC1	18%	-63*	-44	-33%	-15%	/
O=c1[nH]c2ccccc2n1CCCN1CCN(C(c2ccccc2)c2ccccc2)CC1	/	/	-18	/	/	0%
O=C(CC1NCCc2ccccc21)Nc1ccc(Cl)cc1 (stereo not given)	-28%	-87*	-13	-29%	-21%	0%
O=C(c1ccc(Cl)cc1)c1coc2ccc(O)cc12	-23%	-2	-1	-16%[57.5 µM]	4µM*	1%
COC(=O)c1[nH]c2cccc(OC)c2c1NC(=O)CCN1CCN(c2ccccc2OC)CC1	-20%	-90*	-46	-23%[57.5 µM]	-13%	-1%
O=C1COc2ccc(S(=O)(=O)N3CCCCCC3)cc2N1	-2%	22	4	i	-4%	0%
CNC(=O)CSc1nnc(-c2ccc3c(c2)OCO3)n1C	20%[56.9 µM]	-7	-6	i	14%	0%
CC(C)c1nnc(NC(=O)c2nc(SCc3ccc(F)cc3)ncc2Cl)s1	-13%	/	1	i	/	/
O=c1[nH]c(=O)n([C@H]2C[C@H](O)[C@@H](CO)O2)cc1C(F)(F)F	-20%	24	90*!	-8%	-56%	0%
CCN1CCN(C(=O)N2CCOCC2)CC1	6%	-5	-5	-16%	1%	0%
COc1ccccc1NC(=S)NNC(=O)c1cc(C)nn1C	-19%	-70*	-2	-4%[57.5 µM]	-27%	0%
Cc1ccc(-c2nc(C(=O)NCC3CCCO3)cc3c2[nH]c2ccccc23)cc1 (stereo not given)	8%	80	12	-34%	-72%	-1%
Cc1[nH]n(-c2ccccc2)c(=O)c1C(c1ccc(O)c([N+](=O)[O-])c1)c1c(C)[nH]n(-c2ccccc2)c1=O	-44%	-91*	-9	-16%[57.5 µM]	-8%	/
Cc1cc(C)c(C)c(OCC(=O)Nc2ccc(S(=O)(=O)Nc3nc(C)cc(C)n3)cc2)c1	-1%	/	8	-6%	/	/
COc1ccc(NC(=O)CSc2nc(-c3cc(OC)c(OC)c(OC)c3)[nH]c2-c2ccc(F)cc2)cc1	0%	/	-24	-70%	/	/
CSCC(=O)N1CCc2ccc(NC(=O)c3ccccc3Cl)cc2C1	-7%	6	6	-69%	10µM*	-1%
Cc1ccc2[nH]cc(C(c3ccccc3)c3ccc(C)s3)c2c1 (stereo not given)	5%	/	-9	-92%	/	/
O=C(NCc1ccc(Cl)cc1)C(=O)NCC(c1cccnc1)N1CCN(c2ccc(F)cc2)CC1 (stereo not given)	-3%	1	11	-45%	-57%	0%
Cc1cc(C)c(S(=O)(=O)Nc2ncn[nH]2)cc1C	32%	0	-5	i	-1%	-1%
SMILES	RGS4 inhibitor	DRD3 antagonist	D3 ag	PTHR1 ag	BRCA1 expr act	B2AR arrestin
Cc1ccc(NC(=O)CN2CCC(NC(=O)Cc3ccccc3)CC2)cc1C	-2%	20	9	i	11%	0%
CCCCc1ccc(NC(=S)NCc2cccc(OC)c2)cc1	11%	14	-2	-77%	6%	0%
C[C@@H]1CC=C[C@H]2[C@H]1C(=O)N(Cc1ccccc1)[C@H]2c1ccc(-c2ccoc2)cc1F	-48%	-62*	-26	-73%	-37%	-1%
CC(C)Cc1ccc(-c2ccc3nccn3c2)cc1	/	-12	-3	-53%	14µM*	/
COc1cc(C)c(CN2CCC(n3nccc3NC(=O)C3CC3)CC2)cc1C	-10%	-7	-9	-6%	-19%	0%
Cc1ccc(-n2ncc(C#N)c2N)cc1	13%	-6	3	-11%	10%	0%
CCCCn1nc(NC(=O)c2cccs2)c2cc3cc(OC)ccc3nc21	11%	82	7	-2%	-46%	-1%
COc1ccc(Cl)cc1-n1c(=S)sc2c(=O)[nH]c(SCC(=O)NCC3CCCO3)nc21 (stereo not given)	7%	-58*	-27	i	0%	0%
CC(C)(C)c1ccc(OCC(O)CN2CCc3ccccc3C2)cc1 (stereo not given)	-1%	-119*	-21	0%	-61%	/
O=C(CN1CCN(C(=O)CNC(=O)c2ccc(N3CCCC3=O)cc2)CC1)Nc1cccc(F)c1	/	0	-2	-4%	33%	/
CC(C)c1cc(C(=O)Nc2cccc(C(F)(F)F)c2)no1	-12%	-53*	-4	-9%[57.5 µM]	37%	0%
CCOc1ccc(C(=S)N2CCCC2)cc1OC	28%	-16	2	i	26%	0%
O=C(/C=C/c1c(F)cccc1Cl)N1CCOCC1	-5%	1	0	-4%	10µM*	0%
COc1ccc(Br)cc1CN(C)C(C)C(=O)Nc1cc([N+](=O)[O-])ccc1OC (stereo not given)	-29%	-3	-17	-42%	-78%	-1%
COc1ccc(CONS(=O)(=O)c2ccc(NC(C)=O)cc2)cc1Cl	31%	-106*	10	-9%	-31%	0%
O=C(Nc1nc(-c2cccc(Br)c2)cs1)Oc1ccccc1	3%	-7	4	-2%[57.5 µM]	?	0%
COc1ccc(C(=O)Nc2sc3c(c2C#N)CCN(C(C)=O)C3)cc1	3%	11	-5	i	-16%	0%
O=C(CCN1C(=O)COc2ccccc21)NCCN1CCN(c2cccc(Cl)c2)CC1	1%	-69*	-31	-8%[57.5 µM]	-33%	0%
CCOc1ccccc1C(=O)N[C@H](C(=O)Nc1nc2c(s1)CCCC2)C(C)C	-19%	-74*	-16	i	-13%	-2%
CCN(CC)C(=O)CCCSc1nnc(Nc2ccccc2F)s1	11%	2	10	-10%	4.5µM*	0%
O=C(/C=C/c1ccc([N+](=O)[O-])cc1)c1ccccc(=O)c1O	?	-107*	-22	-45%	-86%	/
Cc1ccc(C)c(OCCN2CCOCC2)c1	-4%	-26	-6	-4%	0%	-2%
